According to PubChem BioAssay (EPA / NIEHS):
Calls of active or inactive are those of the source. The calls were made as follows: active = hit-call score of the fitted dose curve at least 0.9, where 1 is the maximum; inactive = score below 0.9.

Assay: BSK_3C_Vis: BioMAP Diversity Plus: 3C Assay for Morphology Visualization (AID 2283025);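 also: fitted both ways so gain or loss versus DMSO counts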
Settings: primary human endothelial cells (HUVEC)
Experimental: BSK_3C is a cell-based, multiplexed-readout assay that uses umbilical vein endothelium, a human vascular primary cell, with measurements taken at 24 hours after chemical dosing in a 96-well plate.BSK_3C_Vis is an assay component measured in the BSK_3C assay. It measures NA related to cell morphology using light microscopy technology.Data from the assay component BSK_3C_Vis was analyzed into 1 assay endpoint. This assay endpoint, BSK_3C_Vis, was analyzed with bidirectional fitting relative to DMSO as the negative control and baseline of activity. Using a type of morphology reporter, gain or loss-of-signal activity can be used to understand changes in the background control. Furthermore, this assay endpoint can be referred to as a secondary readout, because this assay has produced multiple assay endpoints where this one serves a background control function. To generalize the intended target to other relatable targets, this assay endpoint is annotated to the cell morphology intended target family, where the subfamily is cell conformation.
The levels of cell surface (or secreted, indicated by the prefix "s") biomarker endpoints were measured by ELISA. Overt cytotoxicity to cells in confluent adherent cultures (all systems other than the BT system) was assessed by measuring total protein levels using sulforhodamine B (SRB) staining in parallel cultures at the time of biomarker measurements, indicated as SRB endpoints. For proliferation assays for adherent cell types, individual cell types are cultured at sub-confluence and relative cell numbers quantified by SRB staining at time points optimized for each system (48 h: 3C and CASM3C systems; 72 h: BT and HDF3CGF systems; 96 h: SAg system). SRB was performed by staining cells with 0.1% SRB after fixation with 10% TCA and reading wells at 560 nm.Viability and proliferation of PBMC (T cells) was quantified by Alamar Blue reduction for the SAg and BT systems. For PBMC viability (referred to as PBMC Cytotoxicity within the assay endpoint names), cells were plated (75,000/well in a 96-well plate) and then chemical samples added for 1 h before addition of activators, SEB and TSST-1 (20 ng/mL final concentration each). Cells were incubated for 90 h. Then, Alamar Blue (20 uL/well) (Invitrogen, Cat DAL1100) was added for 6 h, and the plates were read with a fluorescence microplate reader at 546/580 nm (excitation/emission). For PBMC proliferation, cells were plated and activated as above but incubated for only 16 h prior to addition of Alamar Blue. Plates were read after 6 h.

Row | Compound | outcome | AC50
1 | O=C1c2ccccc2C(=O)N1CCc1noc(-c2ccc(CN3CCCCCC3)s2)n1 | inactive | –
2 | CO[C@H]1/C=C/O[C@@]2(C)Oc3c(C)c(O)c4c(O)c(c(/C=N/N5CCN(C)CC5)c(O)c4c3C2=O)NC(=O)/C(C)=C\C=C\[C@H](C)[C@H](O)[C@@H](C)[C@@H](O)[C@@H](C)[C@H](OC(C)=O)[C@@H]1C | inactive | –
3 | O=C(OCCCCCCOC(=O)c1ccccc1)c1ccccc1 | inactive | –
4 | Cc1ncc(CO)c(CO)c1O | inactive | –
5 | COCC(C)OCC(C)OCC(C)O (stereo not given) | inactive | –
6 | OCCO | inactive | –
7 | CN1C(=O)N(c2ccccc2Br)Cc2cnc(Nc3ccc4c(c3)OCC(CO)O4)nc21 (stereo not given) | – | 20.7 µM (active)
8 | Cc1cc(F)ccc1-c1cc(N2CC[C@@H](O)[C@H]2CO)ncc1N(C)C(=O)C(C)(C)c1cc(C(F)(F)F)cc(C(F)(F)F)c1 | – | 10 µM (active)
9 | C[C@]12CC[C@@H]3c4ccc(O)cc4CC[C@H]3[C@@H]1CCC2=O | inactive | –
10 | O=C(Nc1ccc(Cl)cc1)Nc1ccc(Cl)c(Cl)c1 | inactive | –
11 | CC(O)CC(C)(C)O (stereo not given) | inactive | –
12 | O=C1O[C@H]([C@@H](O)CO)C(O)=C1O | inactive | –
13 | NC(=O)c1nc(-c2cccc(-c3cc(F)ccc3OCC(F)(F)C(F)(F)F)c2)n[nH]1 | – | 42.3 µM (active)
14 | CCOC(=O)O[C@H](C)OC(=O)c1ccc2c(c1)cc(C(=O)NC1CCN(C(C)C)CC1)n2Cc1cc(-c2ccc(Cl)s2)on1 | – | 5.3 µM (active)
15 | O=C1CCC(C2CCCCC2)CC1 | inactive | –
16 | CC(C)(C)c1csc(-c2cc3cc(OCc4ccccc4CC(=O)O)ccc3o2)n1 | inactive | –
17 | Cc1cn([C@H]2C[C@H](N=[N+]=[N-])[C@@H](CO)O2)c(=O)[nH]c1=O | inactive | –
18 | CC(=O)N1CCN(c2ccc(OC[C@H]3CO[C@](Cn4ccnc4)(c4ccc(Cl)cc4Cl)O3)cc2)CC1 | – | 37.5 µM (active)
19 | CCCCOC(=O)c1ccc(O)cc1 | inactive | –
20 | CCCCCCCCN(C)CCCCCCCC | inactive | –

Row | Compound | outcome | AC50
21 | O=c1ccc2ccccc2o1 | inactive | –
22 | O=C(O)Cc1cc(I)c(Oc2ccc(O)c(I)c2)c(I)c1 | – | 14.5 µM (active)
23 | CC(C)(C)c1cc(/C=C2\SC(N)=NC2=O)cc(C(C)(C)C)c1O | – | 16.3 µM (active)
24 | CCCCCCCC[Si](OCC)(OCC)OCC | inactive | –
25 | COc1cc(C(=O)NC2CCN(C)CC2)ccc1Nc1ncc2c(n1)N(C1CCCC1)CC(F)(F)C(=O)N2C | – | 18.6 µM (active)
26 | CN(C)C(=O)C1(N2CCCCC2)CCN(CC[C@@]2(c3ccc(Cl)c(Cl)c3)CN(C(=O)c3ccccc3)CCO2)CC1 | – | 12.5 µM (active)
27 | CCN(Cc1cccnc1)C(=O)c1cccc(Cl)c1[C@]1(C)C(=O)N(Cc2ccc(OC)cc2OC)c2ccc(Cl)cc21 | – | 4.34 µM (active)
28 | CCO[Si](CCCNC(N)=O)(OCC)OCC | inactive | –
29 | CN(C)c1ccc(C(=C2C=CC(=[N+](C)C)C=C2)c2ccc(N(C)C)cc2)cc1 | – | 16 µM (active)
30 | CC/C(=C(/CC)c1ccc(O)cc1)c1ccc(O)cc1 | – | 8.57 µM (active)
31 | CCN(Cc1cccc(S(=O)(=O)O)c1)c1ccc(C(=C2C=CC(=[N+](CC)Cc3cccc(S(=O)(=O)O)c3)C=C2)c2ccccc2S(=O)(=O)[O-])cc1 | inactive | –
32 | CCCCCCCCCCCCO | – | 38.4 µM (active)
33 | CC[C@@H]1C[C@H](N(Cc2cc(C(F)(F)F)cc(C(F)(F)F)c2)C(C)=O)c2cc(C(F)(F)F)ccc2N1C(=O)OC(C)C | inactive | –
34 | CC[C@H](NC(=O)c1cc(F)ccc1NS(=O)(=O)c1cccc2cccnc12)c1ccccc1 | inactive | –
35 | O=c1[nH]sc2ccccc12 | – | 5.31 µM (active)
36 | CC(C)(O)c1ccc(CNC(=O)c2cccnc2Oc2ccc3nonc3c2)cc1 | inactive | –
37 | CC1=CC(=O)/C(=C(/C)O)C(=O)O1 | inactive | –
38 | Cc1cc2c(cc1C(F)(F)F)N(C(=O)Nc1ccc(Oc3cccnc3C)nc1)CC2 | – | 36.6 µM (active)
39 | C[C@]12CC[C@@H]3c4ccc(O)cc4CC[C@H]3[C@@H]1CC[C@H]2O | – | 20.7 µM (active)
40 | CCCCOC(=O)CC(CC(=O)OCCCC)(OC(C)=O)C(=O)OCCCC | inactive | –
